SNCA viab count = counter-screen for SNCA expression inhibitors: cell viability | HEK-293-SNCA-luc viability, GF-AFC fluorescence, 24 h | Potency, µM (titrated, usually from 57.1 µM), inactives show top-dose activity change, negative = cytotoxicity, hits mostly cytotoxic | hit rate 0.12% among 150,000;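 further: potency means the concentration at half of the fitted maximal effect; 0% = DMSO-treated cells and -100% = medium-only wells without cells; nearly all actives have a fitted effect of over 30% in size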
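HEK-293-SNCA-luc cells (1500/well) plated 24 h, then exposed 24 h to a dilution series; GF-AFC added 30 min at 37C, fluorescence 405/540 nm; normalised to medium-only and DMSO wells, Hill fit.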
KDM5B inhibitor = inhibitors of human KDM5B histone demethylase; Potency, µM (doses to about 57.7 µM), most hits filed as inhibitors; KDM5B demethylase, FDH-coupled NADH fluorescence (FDH is formaldehyde dehydrogenase); hit rate 2.6% among 220,000; AID 1347165; further: potency means the concentration at half of the fitted maximal effect; 0% is about no effect; nearly all actives have a fitted effect of over 70% in size
Target sequence (Q9UGL1 whole entry, looked up): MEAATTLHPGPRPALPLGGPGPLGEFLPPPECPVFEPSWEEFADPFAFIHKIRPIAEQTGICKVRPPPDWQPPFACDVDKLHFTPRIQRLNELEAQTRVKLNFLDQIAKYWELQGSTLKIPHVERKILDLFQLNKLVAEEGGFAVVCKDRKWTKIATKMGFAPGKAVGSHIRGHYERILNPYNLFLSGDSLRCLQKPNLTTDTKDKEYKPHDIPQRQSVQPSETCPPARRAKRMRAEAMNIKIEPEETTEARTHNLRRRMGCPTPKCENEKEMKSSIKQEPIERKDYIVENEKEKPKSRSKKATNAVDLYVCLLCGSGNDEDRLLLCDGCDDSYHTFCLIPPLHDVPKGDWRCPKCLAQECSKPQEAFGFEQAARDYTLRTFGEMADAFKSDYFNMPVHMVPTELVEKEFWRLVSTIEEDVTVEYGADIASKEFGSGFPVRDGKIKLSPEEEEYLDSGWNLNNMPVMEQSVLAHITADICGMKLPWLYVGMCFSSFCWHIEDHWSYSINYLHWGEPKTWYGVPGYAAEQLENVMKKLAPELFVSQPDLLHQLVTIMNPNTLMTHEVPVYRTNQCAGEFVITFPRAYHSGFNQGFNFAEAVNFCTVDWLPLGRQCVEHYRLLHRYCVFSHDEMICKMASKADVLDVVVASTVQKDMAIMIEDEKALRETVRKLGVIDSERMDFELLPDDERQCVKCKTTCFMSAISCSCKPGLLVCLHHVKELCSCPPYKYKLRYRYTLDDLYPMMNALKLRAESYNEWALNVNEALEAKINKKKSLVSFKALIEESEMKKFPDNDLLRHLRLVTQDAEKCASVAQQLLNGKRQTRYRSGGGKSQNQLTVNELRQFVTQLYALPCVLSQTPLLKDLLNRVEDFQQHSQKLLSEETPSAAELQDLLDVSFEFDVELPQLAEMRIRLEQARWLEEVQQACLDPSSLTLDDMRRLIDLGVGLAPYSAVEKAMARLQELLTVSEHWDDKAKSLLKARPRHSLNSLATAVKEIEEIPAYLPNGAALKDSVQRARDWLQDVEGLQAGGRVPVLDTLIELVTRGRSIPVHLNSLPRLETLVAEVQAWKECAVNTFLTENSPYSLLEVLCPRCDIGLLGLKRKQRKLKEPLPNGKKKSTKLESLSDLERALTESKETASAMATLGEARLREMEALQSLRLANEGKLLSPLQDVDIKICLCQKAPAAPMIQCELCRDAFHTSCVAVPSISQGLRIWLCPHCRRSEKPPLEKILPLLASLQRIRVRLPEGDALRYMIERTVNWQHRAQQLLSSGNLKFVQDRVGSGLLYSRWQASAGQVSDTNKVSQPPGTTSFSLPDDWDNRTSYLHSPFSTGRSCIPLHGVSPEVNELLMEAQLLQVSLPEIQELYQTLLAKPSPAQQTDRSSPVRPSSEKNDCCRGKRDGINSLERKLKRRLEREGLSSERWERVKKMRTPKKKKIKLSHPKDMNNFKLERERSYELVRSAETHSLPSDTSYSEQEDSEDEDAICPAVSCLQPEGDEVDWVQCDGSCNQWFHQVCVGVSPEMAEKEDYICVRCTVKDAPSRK
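Coupled FDH/NAD⁺ fluorescence readout. KDM5BΔAP 200 nM final; compound titration, 10 min RT preincubation; substrate mix 12.5 µM H3K4me3, 25 µM 2-OG, 50 µM Fe(II), 100 µM ascorbate, 0.25 mM NAD⁺, 0.25 U/mL FDH; ΔRFU over 30 min.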
IP6K1 inhibitor = blocks human inositol hexakisphosphate kinase 1; AID 1645851; hit rate 0.81% among 140,000; IP6K1 kinase, ADP-Glo luminescence, 2 h; stronger effect = lower value; activity change, % (series mostly up to about 58 µM); Q92551; in the data active means activity change below about -25%; further: on the % scale 0 is the no-effect control and ±100 the full control effect
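ADP-Glo luminescence measures ADP made by human IP6K1 during a 2 h RT reaction with ATP/IP6 (mix at 1.3 mM/130 uM); top library doses 57.5 and 19.1 uM final.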
SNCA expr inh = inhibitors of alpha-synuclein (SNCA) gene expression. HEK-293 SNCA-luciferase knock-in, luminescence, 24 h. Potency, µM (titrated, usually from 57.2 µM), for the others: top-dose activity change, negative = inhibition, most hits filed as inhibitors. hit rate 0.17% among 140,000. AID 1671194;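 further: potency means the concentration at half of the fitted maximal effect; plate controls were DMSO cells for no effect and cell-free wells for full effect; nearly all actives have a fitted effect of over 45% in size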
* hit, by the source's call; i = inactive; u = inconclusive; x = not tested or not shown; ! = not active in a repeat; [ ] = dose if it differs, or a comment. An excerpt weighted towards active compounds, which were near 2.9% of everything screened. Unless noted, the call rests on the fitted dose curve; in most records, active means well fitted curve in the direction sought with a large enough effect; inconclusive means small, poorly fitted or top-dose-only effect, or another doubt; inactive means no such curve, though single readings can be large; an effect the other way counts as inactive or inconclusive.

SMILES	SNCA viab count	KDM5B inhibitor	IP6K1 inhibitor	SNCA expr inh
CN1Cc2cccn2CC1CNC(=O)c1ccccc1 (centres undefined)	-7.6%	28.2µM*	-4.4	-4.2%
O=C(c1cc[nH]c(=O)c1)N1C[C@@H](CO)[C@H](c2ccccn2)C1	3.1%	22.4µM*	0.0	-12.2%
CCN(C)C(=O)CCc1c(C)nn(-c2ccccc2)c1Oc1ccccc1F	-2.7%	14.1µM*	-5.9	-1.5%
O=C(Nc1ccccc1)N[C@H]1CO[C@H]2[C@@H]1OC[C@@H]2Nc1nccc(-c2cccs2)n1	-15.7%[87.6 µM]	u	-10.3	34.1%[87.6 µM]
COc1cc(F)ccc1-c1nccc2c(=O)cc(N(C)C3CCOCC3)oc12	6.8%[87.6 µM]	39.8µM*	-11.1	u
COc1ccc(CC(=O)NC(C)C(=O)N2CCN(c3ccccn3)CC2)cc1Cl (centres undefined)	6.3%	u	-0.2	-7.2%
NC1CCc2nn(CC(=O)N3CCN(c4ncccn4)CC3)c(=O)n2CC1 (centres undefined)	-1.7%	u	-12.9	-2.4%
CCN(CC)C(=O)c1c(C)sc2ccn(Cc3ccc(F)cc3)c(=O)c12	5.5%	25.1µM*	2.7	8.0%
COc1ccccc1Nc1ncc2c(n1)CN(C(=O)Cc1ccc3c(c1)OCO3)CCN2	1.7%[87.6 µM]	u	-2.0	0.3%[87.6 µM]
CCCc1nnc(C[C@@H]2C[C@@H](C(C)C)[C@H](CNCc3cccnc3)C=C2C)o1	-18.7%[87.6 µM]	i	4.3	u
O=C(Cc1ccc(F)cc1)NC1CCN(c2nc3ncccc3o2)CC1	-5.1%[87.6 µM]	28.2µM*	-6.1	-16.7%[87.6 µM]
OCc1ccc(CN2C[C@H](O)C[C@H]2c2nc(-c3ccc4c(c3)OCO4)no2)o1	-14.0%[87.6 µM]	u	-2.4	115.9%[87.6 µM]
COc1ccc(CC(=O)NC2CCN(c3nc4ncccc4o3)CC2)cc1	0.4%	31.6µM*	-6.5	12.5%
O=C(N/N=C/c1ccc(Cl)cc1Cl)c1cccs1	x	i	x	x
CC(C)N1C(C(=O)Nc2ncccn2)=C(O)c2ccccc2S1(=O)=O	x	i	x	x
CC(NC(=O)C1CCCO1)C(=O)N1CCN(c2ccccn2)CC1 (centres undefined)	8.2%	25.1µM*	25.2	-16.5%
Cn1ncc2c(C(=O)NCCCc3ccccc3)cc(-c3cccc(C(F)(F)F)c3)nc21	x	x	2.8	x
C[S+](=O)([O-])N1CCC(Cn2ccc3c(N4CCOCC4)nc(-c4cncnc4)cc32)CC1	-1.3%	u	-15.1	-1.9%
N#Cc1ccc(-c2c(-c3ccccc3)ncn2CCNc2cccnc2)cc1	-3.4%	28.2µM*	12.7	32.6%
O=C(NCCc1ccncc1)c1ccc(-c2nnc3ccc(NC(=O)C4CCC4)cn23)cc1	-3.9%	28.2µM*	-4.8	13.0%
Cc1cc(C)cc(C(=O)NCc2nnc3c(-c4nc(C)no4)cccn23)c1	-6.3%	u	5.3	3.5%
CCOC(=O)c1cc(-c2ccc(C)cc2)n(CCC(=O)Nc2nc3c(C)cccc3s2)c1C	-11.4%	u	5.4	14.1µM*
O=C(c1ccc2cc[nH]c2c1)N1CCCC(c2nn[nH]n2)C1 (centres undefined)	2.8%	22.4µM*	-11.0	-11.5%
O=C(NCCCc1ccccc1)c1ccc2nccn2c1	1.9%[87.6 µM]	35.5µM*	-4.7	62.5%[87.6 µM]
CC1(COc2ccccc2)COc2ccc(C(=O)NCc3cccc(F)c3)cc2N1 (centres undefined)	-15.6%[87.6 µM]	31.6µM*	5.1	-34.7%[87.6 µM]
SMILES	SNCA viab count	KDM5B inhibitor	IP6K1 inhibitor	SNCA expr inh
COCCNC(=O)c1nc(-c2ccccc2)c2ccccn12	4.2%[87.6 µM]	i	30.6	7.7%[87.6 µM]
CCCCNC(=O)Cc1csc2nc(C)c(-c3cc(C)n(-c4cc(F)ccc4C)n3)c(=O)n12	-15.2%	u	4.9	-9.4%
Cn1ccc(NC(=O)C2(C)CCc3cnc(NCc4ccccc4)nc32)n1 (centres undefined)	-6.6%[87.6 µM]	35.5µM*	-2.6	-1.2%[87.6 µM]
COCCN1CCC(C(=O)Nc2ccc(Oc3ccccc3F)cc2)CC1	0.0%	i	1.7	-0.8%
COc1ccc(Cl)cc1C(=O)N[C@@H]1CN(c2ncccn2)C[C@H]1CN(C)C	-2.1%	u	21.2	-9.5%
O=C(c1ccoc1)N1CCCN(c2nnc3ccc(Cl)cn23)CC1	5.9%	u	9.7	47.0%
COc1ccc(C2(C(=O)N[C@@H]3CN(c4ncccn4)C[C@H]3CN(C)C)CC2)cc1	-8.9%	28.2µM*	8.4	3.3%
CCN(Cc1ccncc1)C(=O)CCC1CCN(S(=O)(=O)c2ccccc2)CC1	2.4%	i	20.4	-7.3%
CN1CCC([C@@H]2CN(C(=O)c3ccc4cc[nH]c4c3)C[C@H]2C(N)=O)CC1	-1.8%[12.5 µM]	20µM*	-7.5	39.0%
CN1CCN(c2ccc(-c3cc4c(ccn4C)c(C(=O)NCc4cccnc4)n3)cc2)CC1	-10.2%	u	19.9	29.8%
CC1(C(=O)NC2CCOCC2)CN(Cc2ccccc2)Cc2ccc(Nc3ccccc3)nc21 (centres undefined)	u	28.2µM*	3.4	-28.6%
N#Cc1cccc(-c2cn3c(n2)N(C(=O)COc2ccccc2)CCC3)c1	3.9%	28.2µM*	-3.2	0.6%
CCc1noc(-c2ccn3c(CNC(=O)Cc4ccccc4Cl)nnc3c2)n1	1.6%	15.8µM*	25.1	2.4%
CNC(=O)c1cc(-c2ccc(F)cc2OC)cc2c1OCCN2Cc1cccnc1	-25.4%[87.6 µM]	39.8µM*	-17.9	26.8%[87.6 µM]
CS(=O)(=O)c1ccc(-c2nc(C(=O)NCc3cccnc3)n3ccncc23)cc1	u	10µM*	18.7	-18.2%
COc1ccc(-c2ccc3c(c2)C(=O)N2CCN(C(=O)c4cccnc4)C[C@@H]2C(=O)N3)cc1	1.0%	u	-6.7	2.9%
CN1CC(=O)N(C2CCCCC2)Cc2c(NCCc3ccccc3)ncnc21	-2.2%	x	23.4	4.6%
Cn1cc(-c2cnc(Nc3ccc(N4CCOCC4)cc3)c3c2CCO3)cn1	-2.9%[87.6 µM]	u	-4.2	78.1%[87.6 µM]
O=C1CCC2(CCCO2)CCN1Cc1c(F)cccc1F (centres undefined)	-11.0%	i	13.0	1.7%
Cc1oc2cc(OC(=O)c3ccco3)ccc2c(=O)c1-c1ccc(Br)cc1	x	i	x	x
O=C(Nc1nccs1)c1ccc2c(c1)OCCN(CCC(F)(F)F)C2	-3.3%[87.6 µM]	i	-2.8	38.1%[87.6 µM]
CC(C)N(Cc1cccc(N2CCN(C(=O)c3c(Cl)cccc3Cl)CC2)c1F)[S+](C)(=O)[O-]	x	x	-13.8	x
O=C(NCc1ccc(F)cc1)C1CCCN(c2nccc(Nc3ccccc3F)n2)C1 (centres undefined)	-8.5%[12.5 µM]	x	6.4	3.7%
O=C(Nc1cccc2ncccc12)c1cccc(S(=O)(=O)NCC(F)(F)F)c1	x	i	x	x
CC(=O)N1CCN(c2ncccc2-c2cc(-c3ccccc3)nc3c(C)noc23)CC1	9.5%[87.6 µM]	35.5µM*	-11.8	-3.9%[87.6 µM]

Source: PubChem BioAssay (National Center for Advancing Translational Sciences (NCATS))
